According to the supplement of paper PMC12067093, “Discovery and optimisation of a covalent ligand for TRIM25 and its application to targeted protein ubiquitination” (Chemical Science, 2025):
The full data set covers some 21,000 targets. This sample favours those with the largest changes.

Compound: Cc1cc(ccc1-c1ccccc1)C(=O)N1CCCN(CC1)C(=O)CCl [compound 10]
Assay: probe-labelled cysteine peptide fold change vs DMSO (competition) (log2 fold change); higher = less target engagement (more negative = stronger competition)
Settings: THP-1, incubation time: 4 h
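Note: competitive profiling in live THP-1 cells: cysteine peptides tagged with an iodoacetamide desthiobiotin (IA-DTB) probe, intensity after compound treatment relative to DMSO-treated cells.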

UniProt Q9Y5L0, sequence (Q9Y5L0 whole entry, looked up): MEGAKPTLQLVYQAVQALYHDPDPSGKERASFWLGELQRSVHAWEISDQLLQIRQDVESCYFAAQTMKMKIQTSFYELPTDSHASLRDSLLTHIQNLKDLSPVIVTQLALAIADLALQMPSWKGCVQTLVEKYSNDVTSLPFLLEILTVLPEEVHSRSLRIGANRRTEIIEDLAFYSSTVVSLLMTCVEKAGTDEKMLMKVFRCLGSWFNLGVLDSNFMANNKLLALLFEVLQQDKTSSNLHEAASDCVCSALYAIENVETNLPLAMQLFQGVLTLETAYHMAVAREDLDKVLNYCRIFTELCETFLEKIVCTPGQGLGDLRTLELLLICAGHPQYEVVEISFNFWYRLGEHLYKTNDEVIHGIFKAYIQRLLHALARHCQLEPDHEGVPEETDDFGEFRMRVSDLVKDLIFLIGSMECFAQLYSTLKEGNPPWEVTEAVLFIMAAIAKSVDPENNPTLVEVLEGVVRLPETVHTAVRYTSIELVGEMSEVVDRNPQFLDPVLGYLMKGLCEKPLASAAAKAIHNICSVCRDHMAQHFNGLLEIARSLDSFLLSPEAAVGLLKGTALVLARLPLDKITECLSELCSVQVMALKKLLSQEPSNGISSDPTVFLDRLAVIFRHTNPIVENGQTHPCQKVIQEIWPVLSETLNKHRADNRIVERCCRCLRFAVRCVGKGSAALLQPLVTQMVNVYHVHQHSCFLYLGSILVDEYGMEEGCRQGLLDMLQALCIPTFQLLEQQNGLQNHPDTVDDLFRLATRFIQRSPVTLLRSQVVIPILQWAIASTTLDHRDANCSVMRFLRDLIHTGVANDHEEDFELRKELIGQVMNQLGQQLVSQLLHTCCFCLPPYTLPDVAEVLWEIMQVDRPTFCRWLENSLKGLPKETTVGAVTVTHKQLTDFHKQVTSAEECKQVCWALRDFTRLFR
UniProt P23497, sequence (P23497 whole entry, looked up): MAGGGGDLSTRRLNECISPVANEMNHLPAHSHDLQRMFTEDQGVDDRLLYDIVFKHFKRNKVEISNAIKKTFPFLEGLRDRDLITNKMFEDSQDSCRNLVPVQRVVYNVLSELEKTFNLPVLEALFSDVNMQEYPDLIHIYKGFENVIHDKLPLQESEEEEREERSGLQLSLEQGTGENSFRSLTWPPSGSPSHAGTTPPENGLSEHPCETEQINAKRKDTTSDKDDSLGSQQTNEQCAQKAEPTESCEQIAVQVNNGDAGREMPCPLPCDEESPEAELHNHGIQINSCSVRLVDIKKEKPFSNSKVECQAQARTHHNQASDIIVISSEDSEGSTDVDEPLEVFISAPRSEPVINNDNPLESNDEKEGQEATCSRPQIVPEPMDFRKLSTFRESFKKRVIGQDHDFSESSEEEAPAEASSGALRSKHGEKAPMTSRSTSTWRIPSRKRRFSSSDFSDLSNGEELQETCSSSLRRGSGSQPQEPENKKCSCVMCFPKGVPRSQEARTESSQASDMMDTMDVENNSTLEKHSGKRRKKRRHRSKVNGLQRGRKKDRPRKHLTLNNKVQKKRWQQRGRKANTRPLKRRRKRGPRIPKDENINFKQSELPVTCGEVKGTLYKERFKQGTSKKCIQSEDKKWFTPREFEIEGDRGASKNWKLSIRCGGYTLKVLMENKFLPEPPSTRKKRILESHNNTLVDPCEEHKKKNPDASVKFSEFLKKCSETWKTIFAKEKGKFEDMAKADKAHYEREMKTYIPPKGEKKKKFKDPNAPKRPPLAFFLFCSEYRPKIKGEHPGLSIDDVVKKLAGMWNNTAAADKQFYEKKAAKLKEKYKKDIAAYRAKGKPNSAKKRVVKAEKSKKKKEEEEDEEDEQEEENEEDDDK
UniProt P52888, sequence (P52888 whole entry, looked up): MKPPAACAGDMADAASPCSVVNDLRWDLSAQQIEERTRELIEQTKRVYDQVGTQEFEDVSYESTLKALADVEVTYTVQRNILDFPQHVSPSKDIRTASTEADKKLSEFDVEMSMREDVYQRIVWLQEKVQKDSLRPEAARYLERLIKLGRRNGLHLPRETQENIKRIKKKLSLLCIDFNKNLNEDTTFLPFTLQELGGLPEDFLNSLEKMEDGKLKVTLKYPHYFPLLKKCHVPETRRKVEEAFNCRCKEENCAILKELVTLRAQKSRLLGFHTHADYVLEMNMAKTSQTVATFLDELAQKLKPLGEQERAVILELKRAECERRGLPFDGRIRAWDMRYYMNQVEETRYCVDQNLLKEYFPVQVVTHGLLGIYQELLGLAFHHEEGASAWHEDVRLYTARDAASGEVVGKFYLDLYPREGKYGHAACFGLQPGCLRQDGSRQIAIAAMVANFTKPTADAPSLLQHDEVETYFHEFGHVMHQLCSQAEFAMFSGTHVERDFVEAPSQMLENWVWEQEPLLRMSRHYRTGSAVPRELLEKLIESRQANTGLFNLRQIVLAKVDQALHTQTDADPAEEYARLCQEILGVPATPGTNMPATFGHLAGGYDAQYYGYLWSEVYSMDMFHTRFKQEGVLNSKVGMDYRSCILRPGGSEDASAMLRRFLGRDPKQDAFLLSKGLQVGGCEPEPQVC
UniProt Q9Y5Y6, sequence (Q9Y5Y6 whole entry, looked up): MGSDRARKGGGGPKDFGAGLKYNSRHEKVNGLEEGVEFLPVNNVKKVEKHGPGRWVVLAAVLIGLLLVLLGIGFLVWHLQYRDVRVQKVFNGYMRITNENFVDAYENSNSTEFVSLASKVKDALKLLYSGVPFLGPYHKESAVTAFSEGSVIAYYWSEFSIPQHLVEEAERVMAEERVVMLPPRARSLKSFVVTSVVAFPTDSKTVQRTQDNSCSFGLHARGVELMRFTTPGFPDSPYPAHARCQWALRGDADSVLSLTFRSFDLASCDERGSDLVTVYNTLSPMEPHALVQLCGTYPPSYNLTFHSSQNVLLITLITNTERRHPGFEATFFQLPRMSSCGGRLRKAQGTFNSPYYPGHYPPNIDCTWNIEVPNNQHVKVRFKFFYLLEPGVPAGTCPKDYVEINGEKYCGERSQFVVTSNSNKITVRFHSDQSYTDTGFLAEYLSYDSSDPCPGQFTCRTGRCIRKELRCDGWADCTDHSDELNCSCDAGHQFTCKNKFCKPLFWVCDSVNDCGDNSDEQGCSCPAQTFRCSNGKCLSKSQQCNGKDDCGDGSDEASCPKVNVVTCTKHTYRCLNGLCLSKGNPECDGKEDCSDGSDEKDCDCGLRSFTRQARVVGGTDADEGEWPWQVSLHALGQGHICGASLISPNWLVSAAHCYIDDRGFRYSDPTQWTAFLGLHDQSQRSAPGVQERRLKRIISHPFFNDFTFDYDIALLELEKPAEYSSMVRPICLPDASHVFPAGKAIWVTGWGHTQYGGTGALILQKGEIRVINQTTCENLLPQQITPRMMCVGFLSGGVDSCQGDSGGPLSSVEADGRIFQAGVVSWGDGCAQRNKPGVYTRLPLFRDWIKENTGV
UniProt Q96N21, sequence (Q96N21 whole entry, looked up): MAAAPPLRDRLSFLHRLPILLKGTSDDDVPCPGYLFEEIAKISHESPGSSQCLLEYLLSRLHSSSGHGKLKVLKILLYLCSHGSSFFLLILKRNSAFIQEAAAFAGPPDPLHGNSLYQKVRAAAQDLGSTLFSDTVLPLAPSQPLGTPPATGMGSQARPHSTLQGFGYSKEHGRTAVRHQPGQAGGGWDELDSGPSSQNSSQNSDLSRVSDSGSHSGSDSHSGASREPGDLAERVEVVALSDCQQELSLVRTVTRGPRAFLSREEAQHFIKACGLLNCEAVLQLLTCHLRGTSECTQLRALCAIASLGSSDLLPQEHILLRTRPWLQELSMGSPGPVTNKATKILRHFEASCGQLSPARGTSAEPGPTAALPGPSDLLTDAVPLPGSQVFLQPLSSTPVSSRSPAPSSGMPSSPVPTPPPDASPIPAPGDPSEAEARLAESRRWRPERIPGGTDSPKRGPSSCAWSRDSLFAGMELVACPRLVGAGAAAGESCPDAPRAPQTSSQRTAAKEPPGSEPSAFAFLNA
UniProt O00186, sequence (O00186 whole entry, looked up): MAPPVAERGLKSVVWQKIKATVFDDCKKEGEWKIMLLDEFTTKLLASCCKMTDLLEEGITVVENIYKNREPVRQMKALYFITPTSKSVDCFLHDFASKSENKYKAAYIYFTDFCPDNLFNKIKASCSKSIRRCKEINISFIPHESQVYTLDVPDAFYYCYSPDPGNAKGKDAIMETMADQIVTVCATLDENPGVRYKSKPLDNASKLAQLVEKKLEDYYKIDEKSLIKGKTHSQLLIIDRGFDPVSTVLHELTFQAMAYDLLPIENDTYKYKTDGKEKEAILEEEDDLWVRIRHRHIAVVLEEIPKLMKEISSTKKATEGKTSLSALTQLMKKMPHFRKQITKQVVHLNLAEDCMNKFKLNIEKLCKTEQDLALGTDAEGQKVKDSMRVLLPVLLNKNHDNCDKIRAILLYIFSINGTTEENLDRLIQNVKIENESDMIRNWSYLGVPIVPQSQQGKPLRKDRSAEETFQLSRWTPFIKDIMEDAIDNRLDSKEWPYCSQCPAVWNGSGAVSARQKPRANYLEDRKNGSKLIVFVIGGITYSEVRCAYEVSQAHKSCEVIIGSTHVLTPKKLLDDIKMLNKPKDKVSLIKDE
UniProt P61764, sequence (P61764 whole entry): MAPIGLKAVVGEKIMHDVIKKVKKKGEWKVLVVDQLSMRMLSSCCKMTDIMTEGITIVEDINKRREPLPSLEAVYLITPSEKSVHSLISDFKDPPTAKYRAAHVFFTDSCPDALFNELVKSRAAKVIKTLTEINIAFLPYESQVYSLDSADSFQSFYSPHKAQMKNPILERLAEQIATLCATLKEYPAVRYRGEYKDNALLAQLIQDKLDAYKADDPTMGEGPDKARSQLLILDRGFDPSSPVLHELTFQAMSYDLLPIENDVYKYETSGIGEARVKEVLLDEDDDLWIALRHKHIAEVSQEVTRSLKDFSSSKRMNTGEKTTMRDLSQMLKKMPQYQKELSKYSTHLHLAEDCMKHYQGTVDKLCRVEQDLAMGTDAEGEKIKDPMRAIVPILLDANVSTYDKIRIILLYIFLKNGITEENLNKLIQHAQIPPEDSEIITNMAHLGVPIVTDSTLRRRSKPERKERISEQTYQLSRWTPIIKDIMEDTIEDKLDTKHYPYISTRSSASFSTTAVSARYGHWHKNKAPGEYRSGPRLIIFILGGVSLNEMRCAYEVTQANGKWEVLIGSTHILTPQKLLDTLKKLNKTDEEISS

Target	probe-labelled cysteine peptide fold change (10 µM)	probe-labelled cysteine peptide fold change (50 µM)
STK11_Q15831_418_ACSASSK (UniProt Q15831)	-0.73	-1.42
SPAG7_O75391_101_SILHDVVEVAGLTSFSFGEDDDCR (UniProt O75391)	-0.0328	-0.0999
STX12_Q86Y82_29_DFSSIIQTCSGNIQR (UniProt Q86Y82)	0.143	0.0626
TOP2A_P11388_170_LCNIFSTK (UniProt P11388)	-0.173	-0.0147
SPATA2_Q9UM82_41_QRPGSDECLR (UniProt Q9UM82)	-0.46	-1.35
THOP1_P52888_175_KLSLLCIDFNK (UniProt P52888)	-0.00153	0.0417
STXBP5_Q5T5C0_697_SRQPSGAGLCDISEGTVVPEDR (UniProt Q5T5C0)	-0.389	-0.218
TANK_Q92844_318_TKPSNLVNTCIR (UniProt Q92844)	-0.257	-0.558
TEPSIN_Q96N21_273_ACGLLNCEAVLQLLTCHLR (UniProt Q96N21)	0.821	2.62
TOE1_Q96GM8_371_KQVCGDSIKPEETEQEVAADETR (UniProt Q96GM8)	-0.0655	-0.661
TCF20_Q9UGU0_1918_YHYPCAIDADCLLHEENFSVR (UniProt Q9UGU0)	0.317	0.504
TET2_Q6N021_784_VEECFHGENQYSK (UniProt Q6N021)	-0.295	-0.385
SURF2_Q15527_29+38_CILTGHELPCR (UniProt Q15527)	0.0902	-0.0729
STIP1_P31948_471_CMMAQYNR (UniProt P31948)	0.271	-0.0499
SPC24_Q8NBT2_155_IEWDYECEPGMVK (UniProt Q8NBT2)	-0.17	0.000933
TOP1_P11387_504_AGNEKEEGETADTVGCCSLR (UniProt P11387)	-0.0614	-1.22
STXBP2_Q15833_110_AAHIFFTDTCPEPLFSELGR (UniProt Q15833)	0.0186	0.272
TMEM173_Q86WV6_12_PHSSLHPSIPCPR (UniProt Q86WV6)	0.0393	-0.625
SON_P18583-2_2133_DLMANATCFR (UniProt P18583)	5.1e-05	-0.396

Target	probe-labelled cysteine peptide fold change (10 µM)	probe-labelled cysteine peptide fold change (50 µM)
SYK_P43405_597_MGCPAGCPR (UniProt P43405)	0.0815	-0.138
THOC5_Q13769_282_HLPPPLYVLFVQATAYGQACDK (UniProt Q13769)	0.435	1.48
STAT6_P42226_228_CESLVDIYSQLQQEVGAAGGELEPK (UniProt P42226)	0.0404	-0.0978
STXBP1_P61764_110_AAHVFFTDSCPDALFNELVK (UniProt P61764)	0.24	0.527
THUMPD1_Q9NXG2_31_CDAGGPR (UniProt Q9NXG2)	0.347	1.08
TARSL2_A2RTX5_637_YHQCATIQLDFQLPIR (UniProt A2RTX5)	0.00987	0.158
TLE1_Q04724_621_QFQGHTDGASCIDISNDGTK<|>TLE4_Q04727_624_QFQGHTDGASCIDISNDGTK (UniProt Q04727+Q04724)	-0.231	-0.0783
THADA_Q6YHU6_1605_ENHPECFCK (UniProt Q6YHU6)	-0.00737	0.033
ST14_Q9Y5Y6_602+604_DCDCGLR (UniProt Q9Y5Y6)	-0.217	-1.07
TDRD7_Q8NHU6_1029_CNQWSEEASMVFR (UniProt Q8NHU6)	-0.175	-0.845
THOC1_Q96FV9_396_NEGCPSFVK (UniProt Q96FV9)	-0.137	-0.0773
TNPO3_Q9Y5L0_580_ITECLSELCSVQVMALKK (UniProt Q9Y5L0)	-0.00843	-0.267
THEMIS2_Q5TEJ8_355_DCEGEREENPEFTSLAVGDR (UniProt Q5TEJ8)	-0.0936	0.194
TOR4A_Q9NXH8_230_HHCPEAR (UniProt Q9NXH8)	-0.165	0.0719
SUN2_Q9UH99_601_VILQPDVHPGNCWAFQGPQGFAVVR (UniProt Q9UH99)	0.0264	0.295
STXBP3_O00186_114_AAYIYFTDFCPDNLFNK (UniProt O00186)	0.0291	0.184
SP100_P23497_266+270_EMPCPLPCDEESPEAELHNHGIQINSCSVR (UniProt P23497)	-0.396	-1.25
TOE1_Q96GM8_80_SLLNQCIEER (UniProt Q96GM8)	-0.52	-2.28
